From PubChem BioAssay (Tox21) come the findings set out here.

Experiment [1] in a line: qHTS assay to identify small molecule antagonists of the thyroid receptor (TR) signaling pathway - cell viability counter screen (AID 743064). Also: nearly all actives have a fitted effect of over 50% in size. Also: potency is read from the fitted curve at half-maximal effect. Put shortly:
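Rat GH3 pituitary tumor cells stably expressing two TR response elements driving luciferase were plated, rested 4 h, then dosed with library compounds and T3 (1 nM final). After 23.5 h at 37 °C, CellTiter-Fluor was added for 30 min and fluorescence recorded.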
(Quantitative high-throughput screening tests each substance at several concentrations.)

Experiment [2] has as its system thyroid hormone receptor (rat, GH3 cells). Kind of experiment: qHTS assay to identify small molecule agonists of the thyroid receptor (TR) signaling pathway (AID 743066; calls by dose curve).
Experiment [3] concerns the target Estrogen receptor (Homo sapiens) (UniProt P03372). Kind of experiment: qHTS assay to identify small molecule antagonists of the estrogen receptor alpha (ER-alpha) signaling pathway (AID 743069; active = well fitted curve in the direction sought with a large enough effect in the signal ratio in the repeat runs, not every such curve was filed as active; the % refers to the signal ratio). Put shortly:
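HEK293 cells stably carrying an ER-alpha-UAS-bla beta-lactamase reporter were pre-cultured overnight in 2% charcoal-stripped FBS medium. Test compounds in DMSO were added together with 17beta-estradiol for 18 hr at 37C. Read-out was fluorescence after 2 hr with LiveBLAzer B/G FRET substrate at room temperature.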

The nature of experiment [4]: qHTS assay to identify small molecule antagonists of the estrogen receptor alpha (ER-alpha) signaling pathway - cell viability counter screen (AID 743074; calls by dose curve; also: nearly all actives have a fitted effect of over 45% in size).
The target in experiment [5] is Estrogen receptor (Homo sapiens) (UniProt P03372). Kind of experiment: qHTS assay to identify small molecule agonists of the estrogen receptor alpha (ER-alpha) signaling pathway (AID 743075; calls by dose curve).
The target is the same in experiment [6]. Description: qHTS assay to identify small molecule agonists of the estrogen receptor alpha (ER-alpha) signaling pathway using the BG1 cell line (AID 743079). Also: nearly all actives have a fitted effect of over 20% in size. Also: potency is read from the fitted curve at half-maximal effect.
Experiment [7] in a line: qHTS assay to identify small molecule antagonists of the estrogen receptor alpha (ER-alpha) signaling pathway using the BG1 cell line (AID 743080; calls by dose curve;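 also: BG1 cells stimulated with 17beta-estradiol alongside compound; series mostly up to about 70 µM; nearly all actives have a fitted effect of over 25% in size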). Put shortly:
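Endogenous full-length ER-alpha in BG1-Luc-4E2 cells drives a stably integrated 4×ERE luciferase gene; compounds were tested against 17beta-estradiol over 21.5 h, with luminescence and multiplexed viability fluorescence recorded.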

The nature of experiment [8]: qHTS assay to identify small molecule antagonists of the estrogen receptor alpha (ER-alpha) signaling pathway using the BG1 cell line - cell viability counter screen (AID 743081).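 Also: compound given together with 17beta-estradiol as the ER stimulus; nearly all actives have a fitted effect of over 45% in size.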 Also: potency is read from the fitted curve at half-maximal effect.
Experiment [9] addresses Aromatase (Homo sapiens) (UniProt P11511). Kind of experiment: qHTS assay to identify aromatase inhibitors (AID 743083). Also: series mostly up to about 70 µM; nearly all actives have a fitted effect of over 55% in size.
A short description of experiment [10]: qHTS assay to identify aromatase inhibitors - cell viability counter screen (AID 743084).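 Also: cells stimulated with testosterone during compound exposure; nearly all actives have a fitted effect of over 55% in size.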 Also: potency is read from the fitted curve at half-maximal effect.
Experiment [11] has as its target Aryl hydrocarbon receptor (Homo sapiens) (UniProt P35869). Kind of experiment: qHTS assay to identify small molecule that activate the aryl hydrocarbon receptor (AhR) signaling pathway (AID 743085). Also: nearly all actives have a fitted effect of over 15% in size. Also: potency is read from the fitted curve at half-maximal effect.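 As to activation: HG2L7.5c1 human HepG2 liver cells with stably integrated DRE-driven firefly reporter; series mostly up to about 70 µM.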 Summed up: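 Compounds were tested in HepG2 hepatocellular carcinoma cells harbouring a stably integrated luciferase gene under control of 20 DREs. Increased reporter signal after 24 h treatment at 37C was taken as AhR activation.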

Experiment [12] in a line: qHTS assay to identify small molecule that activate the aryl hydrocarbon receptor (AhR) signaling pathway - cell viability counter screen (AID 743086). Also: nearly all actives have a fitted effect of over 45% in size. Also: potency is read from the fitted curve at half-maximal effect. Put shortly: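 HepG2-AhR-luc (HG2L7.5c1) cells, 4000/well, were preincubated 5 h at 37C, exposed to compound in qHTS format for 24 hr at 37C, then given CellTiter-Fluor for 30 min; viability was read as fluorescence in the reporter wells.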

In experiment [13] the target is Peroxisome proliferator-activated receptor gamma (Homo sapiens) (UniProt P37231). Description: qHTS assay to identify small molecule agonists of the peroxisome proliferator-activated receptor gamma (PPARg) signaling pathway (AID 743094; active = well fitted activation curve with a large enough effect in the signal ratio in the repeat runs, not every such curve was filed as active; the % refers to the signal ratio; also: potency is read from the fitted curve at half-maximal effect). Summed up:
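GeneBLAzer PPARg UAS-bla HEK293H cells were plated, rested 5 h, then exposed to compounds for 17 h at 37C. Beta-lactamase activity was read by LiveBLAzer B/G FRET substrate fluorescence after 1 h at room temperature.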

Experiment [14] is described as follows: qHTS assay to identify small molecule antagonists of the peroxisome proliferator-activated receptor gamma (PPARg) signaling pathway - cell viability counter screen (AID 743194). Also: nearly all actives have a fitted effect of over 55% in size. Summed up: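 PPARg-UAS-bla HEK293H cells were plated, rested 5 h at 37 C, then treated with compounds plus rosiglitazone (50 nM final) for 17 h at 37 C; viability was then read by CellTiter-Glo luminescence after 30 min at room temperature.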

Experiment [15] is described as follows: qHTS assay for small molecule agonists of the antioxidant response element (ARE) signaling pathway (AID 743202; active = well fitted activation curve with a large enough effect in the signal ratio in the repeat runs, not every such curve was filed as active; the % refers to the signal ratio). Summed up:
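Read-out: LiveBLAzer B/G FRET substrate fluorescence after 2 h at room temperature, following 16 h compound treatment at 37 C of HepG2 cells carrying an ARE-driven beta-lactamase reporter.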

A short description of experiment [16]: qHTS assay for small molecule agonists of the antioxidant response element (ARE) signaling pathway - cell viability counter screen (AID 743203; calls by dose curve; also: nearly all actives have a fitted effect of over 55% in size). Put shortly: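 ARE-bla HepG2 cells were plated, rested 5 h at 37C/5% CO2, then exposed to compounds in DMSO for 16 h. Viability was read as CellTiter-Glo luminescence after 30 min at room temperature, in the same wells as the ARE screen.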

The nature of experiment [17]: qHTS assay for small molecule activators of the heat shock response signaling pathway - cell viability counter screen (AID 743209). Also: nearly all actives have a fitted effect of over 50% in size. Summed up:
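HSE-bla HeLa cells plated overnight, then exposed to Tox21 compounds (23 nL in DMSO) for 5 h at 37 C. After the bla reporter read, CellTiter-Glo was added in the same wells and luminescence read after 30 min at room temperature.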

Experiment [18] in a line: qHTS assay for small molecule activators of the heat shock response signaling pathway (AID 743210; active = well fitted activation curve with a large enough effect in the signal ratio in the repeat runs, with a control signal flat, not every such curve was filed as active; the % refers to the signal ratio; also: series mostly up to about 63 µM). Put shortly: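 HSE-bla HeLa cells (beta-lactamase reporter under heat shock response elements) were exposed to compounds for 5 h at 37 C, then loaded with LiveBLAzer B/G FRET substrate for 2.5 h at room temperature before fluorescence reading.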
Experiment [19] addresses Peroxisome proliferator-activated receptor gamma (Homo sapiens) (UniProt P37231). Description: qHTS assay to identify small molecule antagonists of the peroxisome proliferator-activated receptor gamma (PPARg) signaling pathway (AID 743191; calls by dose curve; also: series mostly up to about 63 µM; nearly all actives have a fitted effect of over 30% in size). Put shortly: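 GeneBLAzer PPARg UAS-bla HEK293H cells carrying a UAS-driven beta-lactamase reporter were plated at 3000 cells/well, preincubated 5 h at 37C, then given compound for 17 h at 37C; LiveBLAzer B/G FRET substrate was read after 1 h at room temperature.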

Results filed as inconclusive are left out. The source made the active and inactive calls. Unless noted, calls follow the shape of the dose curve; as a rule, active = well fitted curve in the direction sought with a large enough effect in the repeat runs; inconclusive = weak or mixed curves; inactive = no such curve, though single readings can be large; an effect the other way counts as inactive or inconclusive.

Sequence of Peroxisome proliferator-activated receptor gamma (Homo sapiens) (P37231 whole entry, looked up): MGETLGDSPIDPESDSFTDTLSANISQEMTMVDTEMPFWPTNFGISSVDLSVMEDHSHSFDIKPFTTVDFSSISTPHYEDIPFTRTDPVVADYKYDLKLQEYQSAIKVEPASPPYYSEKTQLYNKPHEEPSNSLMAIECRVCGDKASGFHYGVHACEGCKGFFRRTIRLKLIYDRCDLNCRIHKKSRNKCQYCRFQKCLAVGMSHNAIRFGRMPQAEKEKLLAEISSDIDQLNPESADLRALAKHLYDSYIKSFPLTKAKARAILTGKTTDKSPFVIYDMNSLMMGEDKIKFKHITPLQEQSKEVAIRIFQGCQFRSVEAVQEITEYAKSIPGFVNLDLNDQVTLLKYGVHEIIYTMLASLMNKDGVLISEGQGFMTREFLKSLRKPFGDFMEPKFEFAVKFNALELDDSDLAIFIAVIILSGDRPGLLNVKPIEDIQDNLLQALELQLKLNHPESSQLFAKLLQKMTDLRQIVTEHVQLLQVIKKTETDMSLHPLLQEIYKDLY
Sequence of Aromatase (Homo sapiens) (P11511 whole entry, looked up): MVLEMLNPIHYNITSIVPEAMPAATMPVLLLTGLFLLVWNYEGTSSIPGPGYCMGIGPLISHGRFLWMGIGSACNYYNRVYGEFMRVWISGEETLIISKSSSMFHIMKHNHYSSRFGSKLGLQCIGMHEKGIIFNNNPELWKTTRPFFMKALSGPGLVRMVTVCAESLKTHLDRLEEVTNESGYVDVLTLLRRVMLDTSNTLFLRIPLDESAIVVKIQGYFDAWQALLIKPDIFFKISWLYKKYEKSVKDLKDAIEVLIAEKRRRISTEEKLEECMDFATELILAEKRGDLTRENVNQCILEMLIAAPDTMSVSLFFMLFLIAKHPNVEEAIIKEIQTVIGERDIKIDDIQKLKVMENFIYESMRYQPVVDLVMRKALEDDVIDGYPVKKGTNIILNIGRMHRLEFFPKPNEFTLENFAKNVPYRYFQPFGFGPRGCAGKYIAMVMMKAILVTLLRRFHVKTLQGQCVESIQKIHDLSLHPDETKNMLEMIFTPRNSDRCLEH
Sequence of Estrogen receptor (Homo sapiens) (P03372 whole entry, looked up): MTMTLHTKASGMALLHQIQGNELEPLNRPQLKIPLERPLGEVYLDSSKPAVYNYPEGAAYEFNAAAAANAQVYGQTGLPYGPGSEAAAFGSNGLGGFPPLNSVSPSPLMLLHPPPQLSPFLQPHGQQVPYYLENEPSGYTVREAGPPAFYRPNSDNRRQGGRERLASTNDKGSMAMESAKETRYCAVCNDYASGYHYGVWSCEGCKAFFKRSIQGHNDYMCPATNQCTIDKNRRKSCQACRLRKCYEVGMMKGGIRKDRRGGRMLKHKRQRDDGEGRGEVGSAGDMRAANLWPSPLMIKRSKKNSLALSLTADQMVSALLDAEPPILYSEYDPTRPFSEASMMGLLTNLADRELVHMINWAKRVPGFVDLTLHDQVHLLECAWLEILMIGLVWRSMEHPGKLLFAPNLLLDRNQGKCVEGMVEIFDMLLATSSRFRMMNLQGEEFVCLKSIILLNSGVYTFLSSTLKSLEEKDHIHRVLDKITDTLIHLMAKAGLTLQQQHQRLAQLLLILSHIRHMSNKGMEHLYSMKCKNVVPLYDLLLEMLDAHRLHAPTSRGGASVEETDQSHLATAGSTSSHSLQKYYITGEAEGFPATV
Sequence of Aryl hydrocarbon receptor (Homo sapiens) (P35869 whole entry, looked up): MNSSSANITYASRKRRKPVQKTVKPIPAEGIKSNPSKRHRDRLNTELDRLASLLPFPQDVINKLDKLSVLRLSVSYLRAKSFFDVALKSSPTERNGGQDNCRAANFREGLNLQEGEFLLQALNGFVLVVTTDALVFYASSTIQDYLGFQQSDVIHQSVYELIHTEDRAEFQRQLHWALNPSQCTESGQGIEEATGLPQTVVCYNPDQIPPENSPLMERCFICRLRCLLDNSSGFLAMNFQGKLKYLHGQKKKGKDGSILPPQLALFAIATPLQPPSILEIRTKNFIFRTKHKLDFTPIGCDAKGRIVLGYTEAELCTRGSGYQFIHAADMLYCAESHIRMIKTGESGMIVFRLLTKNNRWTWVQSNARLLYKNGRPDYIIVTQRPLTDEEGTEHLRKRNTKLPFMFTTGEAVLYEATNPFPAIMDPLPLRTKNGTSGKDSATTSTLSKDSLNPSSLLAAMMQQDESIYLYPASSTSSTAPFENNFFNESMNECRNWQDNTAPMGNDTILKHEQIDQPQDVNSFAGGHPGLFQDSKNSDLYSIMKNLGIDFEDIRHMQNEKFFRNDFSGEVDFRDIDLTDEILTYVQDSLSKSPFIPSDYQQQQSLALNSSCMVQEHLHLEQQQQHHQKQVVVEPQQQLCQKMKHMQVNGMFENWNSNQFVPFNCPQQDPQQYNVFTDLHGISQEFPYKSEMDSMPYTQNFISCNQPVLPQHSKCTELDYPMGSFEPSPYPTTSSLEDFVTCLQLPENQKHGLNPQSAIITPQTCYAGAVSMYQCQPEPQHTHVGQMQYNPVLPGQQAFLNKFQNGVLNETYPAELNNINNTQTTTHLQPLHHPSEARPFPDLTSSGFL

`CCCCOC(O)CC` (configuration not stated): the Potency entry in experiment [1], in [2], in experiment [3], in experiment [5], in experiment [6] and in [7] was “inactive” each time. The Potency result in [8], in [9], in experiment [10], in experiment [11], in experiment [12] and in experiment [13] was “inactive” throughout. For the same compound, the Potency entry in [14], in experiment [15], in experiment [16] and in experiment [17] was “inactive” in each case. Also, the outcome in [4] and in experiment [18] was inactive.

Turning to `Cc1cccc(C(C)(C)C)c1O`, the Potency result in experiment [1], in [2], in [5], in [6], in experiment [7] and in experiment [8] was “inactive” in each case. Further, the Potency entry in experiment [9], in [10], in [12], in experiment [13], in experiment [19] and in experiment [14] was “inactive” each time. The Potency result in experiment [15], in [16] and in [17] was “inactive” each time. The compound was called inactive in experiment [4] and in [18].

Consider `C=C(C)C(=O)OCCOc1ccccc1`, for which the Potency result in experiment [1], in experiment [2], in [5], in experiment [7], in experiment [8] and in experiment [10] was “inactive” in each case. The Potency entry in experiment [11], in experiment [12], in experiment [13], in experiment [19], in [15] and in experiment [16] was “inactive” throughout. Further, the Potency entry in experiment [17] was “inactive”. Further, the result in experiment [4] was inactive. For the same compound, in experiment [6], the Potency was 43.3 µM (active).

Regarding `Oc1ccc(Cc2ccccc2)cc1`, the Potency entry in experiment [1], in experiment [2], in [8], in experiment [12], in [14] and in experiment [16] was “inactive” each time. For the same compound, in [17], the Potency result was “inactive”. In addition, the compound was called inactive in experiment [4].

For `Nc1ccc(C(=O)Nc2ccccc2N)cc1`, the Potency in [1] is 18.8 µM (active); in [6] it was 33.5 µM (active); in experiment [11], 26.6 µM (active); in experiment [13], 9.52 µM (active). For the same compound, the Potency result in [2], in [5], in experiment [8], in experiment [9], in [10] and in experiment [12] was “inactive” in each case. Also, the Potency result in experiment [14] and in experiment [17] was “inactive” in each case. For the same compound, the compound was called inactive in experiment [4].

On to `Cc1cccc(Oc2ccccc2)c1`, for which the Potency result in [1], in experiment [2], in experiment [3], in experiment [5], in experiment [6] and in [7] was “inactive” throughout. In addition, the Potency result in experiment [8], in [10], in experiment [12], in experiment [13], in experiment [15] and in experiment [16] was “inactive” in each case. In addition, the Potency entry in [17] is “inactive”. Moreover, the compound was called inactive in [4] and in experiment [18].

Regarding `Cc1cc(C)c(S(=O)(=O)O)cc1N=Nc1cc(S(=O)(=O)O)c2ccccc2c1O`, the Potency is 34.4 µM (active) in [1], 54.5 µM (active) in experiment [8], 24.3 µM (active) in [10] and 27.3 µM (active) in experiment [12]. The Potency entry in experiment [2], in experiment [9], in [11], in [13], in experiment [14] and in experiment [16] was “inactive” in each case. In experiment [17], the Potency result was “inactive”. In addition, the call in experiment [4] and in [18] was inactive.

With `CN(C)CCCOc1nn(Cc2ccccc2)c2ccccc12`, in experiment [1], the Potency was 8.04 µM (active). Further, the Potency result in experiment [2], in [3], in [5], in experiment [6], in experiment [7] and in [8] was “inactive” in each case. Also, the Potency result in experiment [9], in experiment [10], in [12], in experiment [13], in [14] and in experiment [16] was “inactive” throughout. The Potency entry in experiment [17] was “inactive”. Besides, the outcome in experiment [4] and in [18] was inactive.

In the case of `c1ccc(-c2nc[nH]c2-c2ccccc2)cc1`, the Potency result in experiment [1], in [2], in experiment [8], in experiment [9], in experiment [10] and in experiment [11] was “inactive” each time. Further, the Potency result in experiment [12], in experiment [13], in [16] and in [17] was “inactive” each time. For the same compound, the result in experiment [4] and in experiment [18] was inactive.
